Experiments:
[1] = biological target: Rho-associated protein kinase 1 (Homo sapiens) (UniProt Q13464); details: at 1 µM;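 further: reported values are mean percent inhibition of ROCK1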
[2] = biological target: Rho-associated protein kinase 2 (Homo sapiens) (UniProt O75116); details: at 0.1 µM
[3] = biological target: Rho-associated protein kinase 2 (Homo sapiens) (UniProt O75116); details: at 1 µM
[4] = biological target: Ribosomal protein S6 kinase alpha-1 (Homo sapiens) (UniProt Q15418); details: at 0.1 µM
[5] = biological target: Ribosomal protein S6 kinase alpha-1 (Homo sapiens) (UniProt Q15418); details: at 1 µM
[6] = biological target: Ribosomal protein S6 kinase alpha-3 (Homo sapiens) (UniProt P51812); details: at 0.1 µM
[7] = biological target: Ribosomal protein S6 kinase alpha-3 (Homo sapiens) (UniProt P51812); details: at 1 µM
[8] = biological target: Ribosomal protein S6 kinase alpha-2 (Homo sapiens) (UniProt Q15349); details: at 0.1 µM
[9] = biological target: Ribosomal protein S6 kinase alpha-2 (Homo sapiens) (UniProt Q15349); details: at 1 µM
[10] = biological target: Ribosomal protein S6 kinase alpha-6 (Homo sapiens) (UniProt Q9UK32); details: at 0.1 µM;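 further: reported value is the mean inhibition of RSK4, from the GSK PKIS kinase inhibitor screen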
Chain of Ribosomal protein S6 kinase alpha-6 (Homo sapiens) (Q9UK32 whole entry): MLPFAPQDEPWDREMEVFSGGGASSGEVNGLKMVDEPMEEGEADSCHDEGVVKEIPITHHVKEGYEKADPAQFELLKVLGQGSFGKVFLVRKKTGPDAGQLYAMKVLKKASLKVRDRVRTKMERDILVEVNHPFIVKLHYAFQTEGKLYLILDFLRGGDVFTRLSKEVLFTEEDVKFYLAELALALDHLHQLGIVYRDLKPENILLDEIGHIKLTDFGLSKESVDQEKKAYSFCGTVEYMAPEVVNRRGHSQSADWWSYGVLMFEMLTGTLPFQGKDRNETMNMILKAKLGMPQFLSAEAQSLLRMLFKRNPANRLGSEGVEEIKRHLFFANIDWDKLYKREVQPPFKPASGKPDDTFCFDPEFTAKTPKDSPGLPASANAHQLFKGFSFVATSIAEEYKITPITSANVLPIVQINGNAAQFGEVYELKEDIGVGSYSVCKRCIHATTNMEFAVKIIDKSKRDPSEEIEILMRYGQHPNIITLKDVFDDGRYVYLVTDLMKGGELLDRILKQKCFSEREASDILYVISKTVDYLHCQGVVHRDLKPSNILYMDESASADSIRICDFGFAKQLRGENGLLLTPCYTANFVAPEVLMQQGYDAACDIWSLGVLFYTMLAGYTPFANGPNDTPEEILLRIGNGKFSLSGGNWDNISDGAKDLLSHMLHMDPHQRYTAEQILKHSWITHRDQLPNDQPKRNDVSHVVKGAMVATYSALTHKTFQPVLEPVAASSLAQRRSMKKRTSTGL

Chain of Rho-associated protein kinase 1 (Homo sapiens) (Q13464 2-1354 limits assumed): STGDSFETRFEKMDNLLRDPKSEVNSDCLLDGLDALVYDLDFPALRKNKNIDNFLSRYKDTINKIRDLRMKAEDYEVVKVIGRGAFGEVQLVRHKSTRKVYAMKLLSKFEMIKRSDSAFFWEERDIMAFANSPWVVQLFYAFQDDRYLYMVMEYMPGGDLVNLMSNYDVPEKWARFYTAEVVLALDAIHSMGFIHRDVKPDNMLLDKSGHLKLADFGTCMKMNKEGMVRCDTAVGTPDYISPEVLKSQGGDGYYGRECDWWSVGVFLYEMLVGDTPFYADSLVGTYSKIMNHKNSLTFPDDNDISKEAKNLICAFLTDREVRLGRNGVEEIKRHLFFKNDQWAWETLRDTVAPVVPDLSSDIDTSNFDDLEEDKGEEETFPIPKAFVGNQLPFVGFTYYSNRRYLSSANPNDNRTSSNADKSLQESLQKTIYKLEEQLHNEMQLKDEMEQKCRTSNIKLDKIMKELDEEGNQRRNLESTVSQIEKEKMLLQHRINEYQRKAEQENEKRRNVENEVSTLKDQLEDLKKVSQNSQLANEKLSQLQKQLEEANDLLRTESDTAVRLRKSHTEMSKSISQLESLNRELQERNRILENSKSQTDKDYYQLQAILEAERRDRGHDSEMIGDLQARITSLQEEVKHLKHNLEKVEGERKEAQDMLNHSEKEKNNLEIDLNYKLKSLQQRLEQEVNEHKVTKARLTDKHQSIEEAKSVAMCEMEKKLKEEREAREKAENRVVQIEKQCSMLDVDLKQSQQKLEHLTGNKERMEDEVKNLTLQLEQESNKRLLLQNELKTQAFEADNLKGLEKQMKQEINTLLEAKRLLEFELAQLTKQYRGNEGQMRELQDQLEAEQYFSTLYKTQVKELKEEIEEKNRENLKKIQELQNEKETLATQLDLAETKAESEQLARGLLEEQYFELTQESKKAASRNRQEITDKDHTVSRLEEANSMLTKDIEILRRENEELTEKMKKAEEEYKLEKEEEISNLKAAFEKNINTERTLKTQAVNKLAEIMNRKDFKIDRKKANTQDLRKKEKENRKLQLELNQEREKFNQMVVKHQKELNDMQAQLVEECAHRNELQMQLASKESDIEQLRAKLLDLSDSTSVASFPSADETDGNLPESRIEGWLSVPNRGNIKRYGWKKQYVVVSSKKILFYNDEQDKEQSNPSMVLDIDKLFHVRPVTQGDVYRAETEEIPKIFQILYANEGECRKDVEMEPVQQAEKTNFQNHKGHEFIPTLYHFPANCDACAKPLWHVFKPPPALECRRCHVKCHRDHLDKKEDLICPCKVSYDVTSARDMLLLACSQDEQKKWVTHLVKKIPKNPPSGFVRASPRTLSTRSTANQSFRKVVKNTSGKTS
Chain of Ribosomal protein S6 kinase alpha-2 (Homo sapiens) (Q15349 whole entry): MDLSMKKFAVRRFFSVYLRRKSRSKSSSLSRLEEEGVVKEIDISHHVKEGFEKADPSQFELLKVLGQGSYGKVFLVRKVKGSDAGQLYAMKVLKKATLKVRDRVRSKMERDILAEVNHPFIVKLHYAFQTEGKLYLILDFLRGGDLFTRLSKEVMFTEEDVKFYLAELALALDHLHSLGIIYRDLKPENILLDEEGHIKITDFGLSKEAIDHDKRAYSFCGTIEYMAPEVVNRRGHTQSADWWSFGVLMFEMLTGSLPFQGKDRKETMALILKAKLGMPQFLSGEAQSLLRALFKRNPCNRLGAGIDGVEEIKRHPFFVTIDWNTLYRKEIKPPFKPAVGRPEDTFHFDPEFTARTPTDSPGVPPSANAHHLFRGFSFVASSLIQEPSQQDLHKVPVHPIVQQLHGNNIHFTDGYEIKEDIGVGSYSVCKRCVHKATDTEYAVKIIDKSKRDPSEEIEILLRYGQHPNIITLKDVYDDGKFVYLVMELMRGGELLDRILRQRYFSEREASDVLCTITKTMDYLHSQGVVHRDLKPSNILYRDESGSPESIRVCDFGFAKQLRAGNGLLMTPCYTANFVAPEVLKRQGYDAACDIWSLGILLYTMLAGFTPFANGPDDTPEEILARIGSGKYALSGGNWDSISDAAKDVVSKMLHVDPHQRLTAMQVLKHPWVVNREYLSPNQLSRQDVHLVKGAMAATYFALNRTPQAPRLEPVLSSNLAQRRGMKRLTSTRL
Chain of Ribosomal protein S6 kinase alpha-1 (Homo sapiens) (Q15418 whole entry): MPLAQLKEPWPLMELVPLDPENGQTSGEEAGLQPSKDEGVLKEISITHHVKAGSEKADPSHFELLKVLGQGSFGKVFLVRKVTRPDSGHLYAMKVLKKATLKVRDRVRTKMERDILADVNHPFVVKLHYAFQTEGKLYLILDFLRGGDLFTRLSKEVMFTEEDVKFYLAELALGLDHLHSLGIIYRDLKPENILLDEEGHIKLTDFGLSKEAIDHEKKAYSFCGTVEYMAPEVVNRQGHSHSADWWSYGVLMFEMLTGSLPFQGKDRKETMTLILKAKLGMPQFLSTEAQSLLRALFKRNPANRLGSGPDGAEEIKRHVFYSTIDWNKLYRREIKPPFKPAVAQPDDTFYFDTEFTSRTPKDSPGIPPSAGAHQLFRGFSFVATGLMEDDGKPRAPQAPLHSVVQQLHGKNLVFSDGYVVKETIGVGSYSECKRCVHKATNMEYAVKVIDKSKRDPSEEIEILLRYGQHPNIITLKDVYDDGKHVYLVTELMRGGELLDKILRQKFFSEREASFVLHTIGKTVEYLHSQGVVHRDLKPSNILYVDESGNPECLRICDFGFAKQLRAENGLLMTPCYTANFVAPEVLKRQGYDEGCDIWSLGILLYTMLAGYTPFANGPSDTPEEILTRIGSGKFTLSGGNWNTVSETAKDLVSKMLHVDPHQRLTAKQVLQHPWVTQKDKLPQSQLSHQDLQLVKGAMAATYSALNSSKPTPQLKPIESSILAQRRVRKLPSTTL
Chain of Ribosomal protein S6 kinase alpha-3 (Homo sapiens) (P51812 whole entry): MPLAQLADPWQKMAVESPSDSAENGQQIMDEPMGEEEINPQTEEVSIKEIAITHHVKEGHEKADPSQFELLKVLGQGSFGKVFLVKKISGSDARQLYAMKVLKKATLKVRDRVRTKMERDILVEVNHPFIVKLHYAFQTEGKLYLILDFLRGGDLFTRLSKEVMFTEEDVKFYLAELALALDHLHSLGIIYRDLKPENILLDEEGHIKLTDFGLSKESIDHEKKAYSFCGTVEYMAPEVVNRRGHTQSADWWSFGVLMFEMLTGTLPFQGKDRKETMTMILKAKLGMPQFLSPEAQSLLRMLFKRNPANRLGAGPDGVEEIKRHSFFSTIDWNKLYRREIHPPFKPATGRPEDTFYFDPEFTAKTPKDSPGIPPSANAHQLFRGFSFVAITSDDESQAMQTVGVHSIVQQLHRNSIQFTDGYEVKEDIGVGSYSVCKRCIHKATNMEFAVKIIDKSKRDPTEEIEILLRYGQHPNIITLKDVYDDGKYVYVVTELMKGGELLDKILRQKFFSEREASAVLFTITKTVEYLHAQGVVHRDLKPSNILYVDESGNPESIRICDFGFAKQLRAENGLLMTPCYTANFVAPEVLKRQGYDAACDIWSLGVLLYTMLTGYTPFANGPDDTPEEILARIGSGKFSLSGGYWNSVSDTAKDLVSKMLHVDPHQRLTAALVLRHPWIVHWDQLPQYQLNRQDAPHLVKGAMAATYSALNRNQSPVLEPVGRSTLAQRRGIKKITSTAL

Compound | inhibition [1] | inhibition [2] | inhibition [3] | inhibition [4] | inhibition [5] | inhibition [6] | inhibition [7] | inhibition [8] | inhibition [9] | inhibition [10]
COc1cc2ncn(-c3cc(OCc4ccccc4C(F)(F)F)c(C(=O)N(C)C)s3)c2cc1OC | 0.34% | -0.35% | 1.56% | -0.72% | 0.84% | -0.53% | 0.59% | -0.15% | 1.29% | -0.29%
COc1cc2c(cc1Nc1nc(Nc3ccsc3C(N)=O)c3cc[nH]c3n1)N(C(=O)CN(C)C)CCC2(C)C | 66.5% | 29.2% | 72.1% | 23.2% | 66% | 17.2% | 50.7% | 8.55% | 34.4% | 11.5%
COC(=O)Nc1nc2ccc(Oc3ccc(NC(=O)Nc4cccc(Cl)c4)cc3)cc2[nH]1 | 6.4% | 2.53% | 5.68% | -0.78% | 0.39% | 0.65% | 1.37% | 0.54% | 0.67% | -0.53%
Cc1cccc2c1NC(=O)/C2=N\Nc1ccc(S(N)(=O)=O)cc1 | 2.1% | 3.93% | 1.59% | 1.09% | 1.6% | 0.33% | 1.26% | 1.69% | 2.49% | 1.43%
COC(=O)Nc1nc2ccc(S(=O)(=O)c3ccc(NC(=O)Nc4cc(C(F)(F)F)ccc4F)cc3)cc2[nH]1 | 2.05% | 1.37% | -0.72% | 1.38% | 0.31% | 0.77% | 0.41% | 1.99% | 2.47% | 0.08%
CCn1c(-c2nonc2N)nc2c(C#CC(C)(C)O)nc(OC[C@H](N)c3ccccc3)cc21 | 24.7% | 9.12% | 51.3% | 3.36% | 12.8% | 1.74% | 14.5% | 3.19% | 10.7% | 1.53%
FC(F)(F)c1cccc(-c2nn3ncccc3c2-c2ccnc(Nc3ccc4c(c3)OCCO4)n2)c1 | 2.47% | 0% | 1.32% | 1.14% | 5.1% | -0.79% | -1.39% | 1.2% | 2.46% | 1.4%
COc1cccc(-n2ncc3c(N/N=C/c4ccc(F)cc4)ncnc32)c1 | 1.49% | 4.65% | 6.14% | 2.21% | 4.62% | 1.27% | 2.74% | 0.94% | 3.3% | 1.4%
Fc1ccc(-c2cc(-c3c[nH]nc3-c3ccccn3)ccn2)cc1 | 1.54% | 2.91% | 7.8% | 1.71% | 5.2% | 0.81% | 3.36% | 1.61% | 2.64% | -0.68%
Fc1ccc(-c2nn3ccccc3c2-c2ccncc2)cc1 | 4.95% | 5.66% | 3.03% | 1.48% | 4.42% | 1.87% | 3.24% | 0.67% | 1.19% | 1.1%
CNC(=O)c1cccc(C#Cc2cncnc2Nc2ccc(OCc3cccc(F)c3)c(Cl)c2)c1 | -0.1% | 0.98% | 4.37% | 1.04% | 1.83% | -0.84% | 0.62% | -0.63% | 0.72% | -0.53%
CCNC(=O)O[C@H]1CN[C@H](C#Cc2cc3ncnc(Nc4ccc(OCc5cccc(F)c5)c(Cl)c4)c3s2)C1 | 1.95% | 2.86% | 0.32% | 1.32% | 0.05% | -0.04% | -1.01% | 1.63% | 0.86% | 1.4%
Fc1cccc(COc2ccc(Nc3ncnc4sc(-c5ccco5)cc34)cc2Cl)c1 | 2.72% | 3.35% | 4.12% | 2.09% | 2.91% | 1.55% | 3.12% | 2.51% | 2.48% | 1.33%
Cc1cccc(Nc2ncc(-c3ccccc3)o2)c1 | 4.38% | 2.08% | 3.95% | 2.35% | 2.99% | 0.91% | 3.43% | 2.17% | 2.67% | 1.32%
CN1CCC(n2cnc(-c3ccc(F)cc3)c2-c2ccnc(Nc3ccccc3)n2)CC1 | 0.32% | 0.82% | 3.27% | 1.76% | 4.83% | 1.15% | 3.9% | 2.93% | 2.91% | 3.17%
CC1=C(C(=O)Nc2cc(Cl)c3[nH]ncc3c2)C(c2ccc(C(F)(F)F)cc2)CC(=O)N1 (stereo not given) | 84% | 72.3% | 85.8% | 27.8% | 68.7% | 22.3% | 65.5% | 13.1% | 53.4% | 7.7%

Reference: ChEMBL document CHEMBL1961873, “Compounds: GSK PKIS; Assays: Nanosyn kinase panel” (2012)
